Results on 92 compounds are retold here after PubChem BioAssay AID588499 (NMMLSC, 2011).

Structures are written as SMILES. The whole screen tested about 360,000 compounds, of which about 610 (0.17%) were called active. Not shown: some 2% with an inconclusive outcome. Rule as the data show it: active = inhibition above about 30%; inconclusive = no clear call, values can overlap the other calls; inactive = below that. The entries come from a sample that favours actives as a whole.

For this experiment, the system named is Botulinum neurotoxin type A light chain protease (Clostridium botulinum A str. ATCC 3502). Description: blockers of BoNT/A LC substrate cleavage – biochemical, flow cytometry, MLPCN library, primary screen (AID 588499). Also: plate controls were buffer without enzyme for full effect and enzyme alone for no effect. The following applies: multiplex microsphere protease substrate cleavage, at 10 µM, hits give high values.
By inhibition is commonly meant the relative decrease from the control value, in per cent. As for `COc1ccc(C2CC(c3cccs3)=NN2C(=O)CSc2nnc(N)s2)cc1OC` (configuration not stated), the inhibition is 0.2% (inactive). For the compound `C#CCNC(=O)C[C@@H]1C[C@@]2(C(=O)OCC)CCCC=C2N(Cc2ccco2)C1=O`, the inhibition was -1.2% (inactive). To `Fc1cccc(Cc2c(-c3cccc(Cl)c3)nc3ccc(Br)cn23)c1` belongs 9.7% (inactive); to `Cc1ccc(C(=O)N2CCCc3ccccc32)c(Cl)c1`, -0.5% (inactive); to `COc1cc(/C=C2/SC(=S)N(Cc3ccccc3)C2=O)cc(OC)c1O`, 39.9% (active).

Turning to `c1csc(-c2nnc(COc3ccc4c(c3)OCO4)o2)c1`, the inhibition is -0.4% (inactive).

As to `CCOC(=O)c1cc2c(=O)n3ccccc3nc2n(CC(C)C)c1=NC(=O)c1c(-c2c(F)cccc2Cl)noc1C`, the inhibition was 60.3% (active). As for `CCc1[nH]nc(C(=O)N2CCCC(CO)(Cc3ccc(F)cc3F)C2)c1C` (configuration not stated), the figure is 0.2% (inactive). Turning to `O=c1c(-c2ccccc2Cl)c[nH]n1-c1ccccc1`, the inhibition was 1.7% (inactive). To `CCN(CC)C(=O)CSC1c2ccccc2C(=O)N1c1ccccc1` (configuration not stated) belongs -1.6% (inactive); to `CC(C)c1nc(CNC(=O)CC2C(=O)NCCN2Cc2cccc(F)c2F)cs1` (configuration not stated), 0% (inactive). `O=C(CN1C(=O)c2ccc([N+](=O)[O-])cc2C1=O)Nc1nnc(C2CC2)s1`: the inhibition is -0.6% (inactive). To `COc1cc(C(=O)NCc2ccc3c(c2)cc(C)n3C)cc(OC)c1OC` belongs 74.1% (active). `COC(=O)c1ccc2nc(-c3ccc(OC)c(OC)c3)c(Cc3ccccc3)n2c1`: the inhibition is 3% (inactive).

With `COc1ccc(NC(=O)N2CCCC(C(=O)Nc3ccccc3OC)C2)cc1` (configuration not stated), the inhibition is -1.6% (inactive). `O=C(O)c1ccc2c(=O)n3c(nc2c1)/C(=C/c1ccc(OC(F)F)cc1OC(F)F)CC3`: the inhibition was -1.9% (inactive).

Turning to `Cc1ccc2[nH]c(C(=O)O)c(NC(=O)c3ccccc3[N+](=O)[O-])c2c1`, the inhibition is 0.9% (inactive). As for `CCOc1ccccc1NC(=O)C1CCCN(C(=O)Nc2ccccc2)C1` (configuration not stated), the figure is 0% (inactive); as for `Cc1cc(C(C)(C)C)oc1C(=O)N(CC(=O)NC1CCCC1)Cc1ccc(Cl)cc1`, -0.3% (inactive); as for `CCOC(=O)N(C)c1c(CC)nc2c(OCc3ccccc3C(=O)OC)cccn12`, -0.1% (inactive).

Consider `Cc1cccc(S(=O)(=O)N(C)C[C@H]2OCc3cnnn3CCCC(=O)N([C@@H](C)CO)C[C@H]2C)c1`, for which the inhibition is -0.3% (inactive). To `Cc1cc(-c2nnc(CCC(=O)NC(c3ccccc3)c3ccccc3)o2)no1` belongs 0.3% (inactive); to `CCCCNC(=O)C[C@@H]1C[C@@]2(C(=O)OCC)CCC=C2N(Cc2ccco2)C1=O`, 0.2% (inactive); to `COC(=O)c1ccc(CN2CCCC(C(=O)Nc3cccc(-n4cnnn4)c3)C2)cc1` (configuration not stated), -3.3% (inactive). To `COC(=O)c1ccc2nc(-c3ccc(C)cc3)c(Cc3ccc(OC)cc3C)n2c1` belongs 0.7% (inactive); to `O=C(C[n+]1cc(Br)cc2ccccc21)c1ccc(F)cc1`, 120% (active); to `C[C@H]1COc2cc(N3CCSCC3)ccc2S(=O)(=O)N1`, 1.1% (inactive). As for `Cc1ccc(Cc2c(-c3ccco3)nc3ccc(Cl)cn23)cc1`, the figure is 4.3% (inactive); as for `Cc1ccc(NC(=O)COc2ccc(-n3ccnc3)cc2)cc1Cl`, -0.5% (inactive); as for `CCOc1ccc(C(C)=O)cc1COC(=O)CNC(=O)c1cccs1`, -0.9% (inactive).

As to `Cc1ccc2cc(CCNC(=O)c3c(-c4ccccc4Cl)noc3C)c(=O)[nH]c2c1`, the inhibition was -0.3% (inactive). To `O=C(Nc1ccc2c(c1)[C@@H]1C[C@@H](CC(=O)N3CCCCC3)O[C@@H](CO)[C@@H]1O2)NC1CCCCC1` belongs 0.1% (inactive). To `O=C1CSC(c2cccc(F)c2)N1c1ccccc1F` (configuration not stated) belongs -0.9% (inactive). As for `Cn1nc(N)c2ncc(C(Cl)(Cl)Cl)nc21`, the figure is 0% (inactive).

Turning to `NS(=O)(=O)c1ccc(-c2ccc(/C=C3\SC(=O)NC3=O)o2)cc1`, the inhibition is 0.3% (inactive). As for `Nc1ncnc2c1cnn2C1CC(O)C(CO)O1` (configuration not stated), the figure is 0.6% (inactive); as for `CC(=O)Nc1ccc(-c2ccnc3c2CC(C(=O)NC(C)C)O3)cc1` (configuration not stated), 0.1% (inactive); as for `Cc1cc(C)c2c(c1)cc(C)c1nnc(SCC(=O)Nc3cc(C)on3)n12`, -0.7% (inactive).

Turning to `COc1ccc(C2CC(c3cccs3)=NN2c2nc(C)c(C(C)=O)s2)cc1OC` (configuration not stated), the inhibition was 63.7% (active). To `CCOCC(=O)NCc1ccc2c(c1)cc(C)n2C` belongs 6% (inactive); to `Cc1cccc(N(CC(=O)Nc2ccc(-c3nc4ccc(C)cc4s3)cc2)S(C)(=O)=O)c1`, -0.9% (inactive). As for `CC(=NNC(=S)N1CCCCCC1)c1ccccn1`, the figure is 32.5% (active). With `Cc1csc(Nc2ccc(Cl)cc2)[n+]1-c1ccc(Cl)cc1`, the inhibition was -2% (inactive). With `CCNC(=S)N1CCN(c2ncccn2)CC1`, the inhibition was 1.2% (inactive). As for `CC(C)(C)c1ccc(S(=O)(=O)NC(=O)C2(C)CCN2C(=O)CC2CC2)cc1` (configuration not stated), the figure is -0.9% (inactive); as for `COc1ccc(NC(=O)NN2CCN(C)CC2)c(OC)c1`, -3.1% (inactive); as for `COC1=NC2=NCCN2C(OC)=N1`, -0.5% (inactive). To `O=c1cnnc(Nc2ccccc2F)[nH]1` belongs -1.3% (inactive); to `CCN(CC)C(=O)Oc1ccc(Br)cc1C(=O)Nc1ccc(F)c(Cl)c1`, -0.8% (inactive); to `COc1ccc(CCNC2=C(Cl)C(=O)N(Cc3ccccc3)C2=O)cc1OC`, -0.2% (inactive). To `CCOCCCNC(=O)c1cn(CC(C)C)c(=O)c2c1c1ccccc1n2C` belongs 2.4% (inactive). Take `CN(C(=O)COC(=O)c1cc(=O)[nH]c2ccccc12)C1CCCCC1`: the inhibition is 2.1% (inactive).

Consider `CC1CCCCC12NC(=O)N(CC(=O)Nc1ccc(S(=O)(=O)Nc3ncccn3)cc1)C2=O` (configuration not stated), for which the inhibition is -0.7% (inactive). For `CN(C(=O)CCn1c(=S)oc2ccccc21)C1CCCCC1`, the inhibition was 0.7% (inactive).

Regarding `O=C(OCC(=O)c1c[nH]c2ccccc12)c1cccc(O)c1`, the inhibition was 0.8% (inactive). Regarding `CC1(C(=O)Nc2cccc(Oc3ccccc3)c2)CCN1Cc1ccccc1Cl` (configuration not stated), the inhibition is -0.1% (inactive). As for `O=C(CSc1nncn1-c1cccnc1)N1CCOCC1`, the figure is -0.7% (inactive). As for `CC1=CC(=C(C#N)c2nc3ccccc3s2)C=C(C)N1c1ccc(F)cc1F`, the figure is 48.3% (active). For `COc1ccc(C(c2nnnn2Cc2cccs2)N2CCN(c3ccccc3)CC2)cc1OC` (configuration not stated), the inhibition was -0.3% (inactive). To `CCOC(=O)C1CCN(C(=O)Cc2c(C(=O)O)[nH]c3ccccc23)CC1` belongs -4.4% (inactive); to `CN(C(=O)CSc1nnc(-c2n[nH]c3ccccc23)o1)c1ccccc1`, 0.1% (inactive); to `O=S1(=O)CC(N2CCSCC2)CN1Cc1cn(Cc2cccc(Cl)c2)nn1` (configuration not stated), 0.5% (inactive). As for `COc1ccc(C(=O)NC(Cc2ccc(OC(=O)c3ccc(OC)cc3)cc2)C(=O)O)cc1` (configuration not stated), the figure is 0.4% (inactive).

As for `Cn1c(NN)nc2sc3c(c2c1=O)CCC3`, the inhibition was -1.4% (inactive). For `Cc1ccc(SCC2=NNC(=O)C2)cc1`, the inhibition was 0.6% (inactive). As for `CC(C(=O)NC1CCS(=O)(=O)C1)N1C(=O)/C(=C/c2ccc(Cl)cc2)SC1=S` (configuration not stated), the inhibition was 2.3% (inactive). As for `Nc1nc2c(ncn2[C@@H]2O[C@H](CNCc3ccc(OCCCN4CCOCC4)cc3)[C@@H](O)[C@H]2O)c(=O)[nH]1`, the figure is -0.1% (inactive); as for `O=[N+]([O-])c1ccc(NS(=O)(=O)c2ccccc2)c(Cl)c1`, -0.4% (inactive); as for `Cc1cc2ccccc2n1CCNC(=O)COc1ccc2ccccc2c1`, 61.4% (active). As for `CCOC(=O)C1=C(C)NC2=C(C(=O)CC(C)(C)C2)C1c1ccsc1` (configuration not stated), the figure is 1.6% (inactive). As for `Cc1cc2cc(CNC(=O)c3cccs3)ccc2[nH]1`, the figure is 75.4% (active). `CCN1/C(=C\c2ccc3ccccc3[n+]2CC)Sc2cc(C)ccc21`: the inhibition is 71.1% (active).

`COc1ccc(NC(=O)COc2ccc(C(=O)c3ccc(F)cc3)cc2)cc1S(N)(=O)=O`: the inhibition was -1% (inactive). On to `COc1cc2ccc(C(C)=O)c(O)c2cc1OC`, for which the inhibition is 0% (inactive). As for `Cc1cccc2cc3c(N)c(C(=O)N4CCCc5ccccc54)sc3nc12`, the figure is 54.5% (active); as for `O=c1[nH][nH]c2c1[C@H](c1ccc(Cl)cc1)O[C@H](CCc1ccccc1)C2`, -0.3% (inactive); as for `COc1ccc(/C(=N\O)c2nccc3cc(OC)c(OC)cc23)cc1OC`, -0.2% (inactive). With `CCc1cccc(CC)c1NC(=S)NCc1ccc2[nH]c(C)cc2c1`, the inhibition is 34.3% (active).

Turning to `Cc1cccc(-n2c(SCC(N)=O)nc3c(c2=O)C2(CCCCC2)Cc2ccccc2-3)c1`, the inhibition is -0.1% (inactive).

Take `C=C1C(=O)[C@]23C[C@H]1CCC2[C@@]1(C)C(C[C@@H]3O)[C@](C)(C(=O)O)CC[C@@H]1O` (some centres not stated): the inhibition is 0.1% (inactive).

Take `Cc1noc(C)c1NC(=O)Nc1cccc2c1O[C@H](CN(C)S(=O)(=O)c1c(C)noc1C)[C@@H](C)CN([C@H](C)CO)C2=O`: the inhibition is -0.8% (inactive).

`CN(CC(=O)Nc1c(Cl)cccc1Cl)C(=O)c1ccncc1`: the inhibition was -3.2% (inactive). To `CC1(C(=O)NCc2ccc3c(c2)OCO3)CCN1C(=O)Cc1cccs1` (configuration not stated) belongs -0.2% (inactive). Regarding `CCOC(=O)c1ccn(-c2nc(-c3ccco3)cc(C(F)(F)F)n2)n1`, the inhibition was 0.1% (inactive).

In the case of `COc1ccc(NC(=O)c2cn(CCC#N)nc2-c2ccc([N+](=O)[O-])cc2)cc1`, the inhibition is -1.1% (inactive). Take `Cc1cc(Br)ccc1NC(=O)CCCOc1cc(=O)n(C)c2ccccc12`: the inhibition is 0% (inactive). For `CCC(=O)N(C)C(c1ccccc1Cl)c1nnnn1-c1c(C)cccc1C` (configuration not stated), the inhibition is -0.4% (inactive). Consider `CN=c1scc(-c2cc(OC)ccc2OC)n1/N=C/c1c(C)[nH]c2ccccc12`, for which the inhibition was 7.7% (inactive). With `COC(=O)C[n+]1cccc2ccccc21`, the inhibition is 28.6% (inactive). For the compound `O=C(NCCCn1ccnc1)C(=O)c1cn(CC(=O)N2CCCCCC2)c2ccccc12`, the inhibition is 30.5% (active). To `Cc1ccc2nc(-c3ccccc3)c(CC3CCCCC3)n2c1` belongs 1.4% (inactive); to `CCCc1ccc(C(O)c2ncc(-c3cccc(OC)c3)[nH]2)cc1` (configuration not stated), 0.3% (inactive).
